AHR activator: human AHR activation; P35869; AHR-responsive luciferase reporter cells, luminescence; activation, % at 5 µM; actives 2.5% (n = 320,000); in the data active = activation above about 47%;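 also: 0% = vehicle wells and 100% = reference agonist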
NR3A LBD binder: modulates the human NR3A ligand-binding domain | NR3A LBD differential scanning fluorimetry, Tm shift; 0% = protein alone, 100% = glycine-bound protein | Tm shift relative to glycine control, % at 25 µM | actives 2.5% (n = 340,000);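 active = melting temperature shift of at least 10% of the positive control shift, at one fixed dose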
ADAM17 inh: inhibits human ADAM17 | actives 0.83% (n = 370,000) | AID 720648 | inhibition, % at 6.95 µM | recombinant ADAM17, EDANS/DABCYL FRET peptide cleavage;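 active = inhibition above the mean of compounds lying between control limits plus 3 SD, set per campaign, cut at about 8.5% in these data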;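 also: 0% = DMSO-only wells as the low control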
rCAG binder-1: molecules binding r(CAG) RNA repeats; r(CAG) RNA repeat, TO-PRO-1 dye displacement fluorescence; inhibition, % at 3 µM; actives 1.3% (n = 370,000); AID 651821;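 active = inhibition above the plate cutoff, the mean of all test compounds on that plate plus 3 SD, cut at about 35% in these data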;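 also: 0% = DMSO alone and 100% = 100 µM mitoxantrone as full dye displacement; higher means more dye released from RNA so lower well fluorescence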
ADAM10 inh: inhibits human ADAM10. AID 720582. actives 0.62% (n = 370,000). inhibition, % at 7 µM. O14672. recombinant ADAM10, EDANS/DABCYL FRET peptide cleavage, 3 h;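 active = inhibition above a per-campaign cutoff equal to the mean of compounds falling between control-based bounds plus 3 SD, cut at about 20% in these data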;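 also: 0% = DMSO wells while the 100% control is not disclosed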
Target sequence (O14672 214-748 limits assumed): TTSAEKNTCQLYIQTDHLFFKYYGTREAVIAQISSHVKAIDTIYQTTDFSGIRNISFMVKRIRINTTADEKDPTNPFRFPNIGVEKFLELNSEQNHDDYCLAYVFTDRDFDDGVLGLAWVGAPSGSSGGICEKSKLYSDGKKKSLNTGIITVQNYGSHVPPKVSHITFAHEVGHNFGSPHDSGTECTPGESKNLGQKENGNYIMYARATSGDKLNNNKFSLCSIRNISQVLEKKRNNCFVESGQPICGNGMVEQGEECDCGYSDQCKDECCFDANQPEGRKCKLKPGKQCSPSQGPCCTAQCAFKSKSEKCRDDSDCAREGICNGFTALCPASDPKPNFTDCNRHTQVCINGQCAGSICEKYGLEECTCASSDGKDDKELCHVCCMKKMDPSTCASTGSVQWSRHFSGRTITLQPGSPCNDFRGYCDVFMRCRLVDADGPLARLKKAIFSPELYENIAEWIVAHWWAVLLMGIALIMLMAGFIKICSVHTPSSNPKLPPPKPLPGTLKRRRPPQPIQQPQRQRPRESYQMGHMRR
KLK7 zymogen act: activators of human kallikrein-7 zymogen; P49862; activation, % at 7 µM; actives 0.9% (n = 370,000); AID 652039; purified proKLK7, EDANS-DABCYL substrate fluorescence; 100% is mature enzyme control, 0% vehicle;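 active = activation above the mean of all tested compounds plus 3 SD, computed per campaign excluding outliers beyond control limits, cut at about 13% in these data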
Target sequence (P49862 whole entry, looked up): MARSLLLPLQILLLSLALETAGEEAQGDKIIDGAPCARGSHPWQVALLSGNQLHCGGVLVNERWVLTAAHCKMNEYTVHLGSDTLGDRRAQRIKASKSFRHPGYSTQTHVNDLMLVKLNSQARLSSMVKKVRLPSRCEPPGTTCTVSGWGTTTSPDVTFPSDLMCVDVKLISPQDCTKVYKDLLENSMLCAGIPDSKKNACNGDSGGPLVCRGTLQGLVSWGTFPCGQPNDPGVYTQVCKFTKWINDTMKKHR
AHR act confirm: human AHR activation, confirmation | shares compounds with AHR activator | human cells, AHR-responsive luciferase reporter, luminescence | activation, % at 9 µM | actives 87% (n = 2,300); in the data active = activation above about 49%;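 also: HepG2 hepatoma cells carrying a DRE-driven firefly luciferase reporter; 0% = vehicle wells and 100% = reference agonist wells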
PXR counter: counter-screen for AHR activators: human PXR activators; shares compounds with AHR activator; cell-based PXR reporter, luciferase luminescence; activation, % at 11.6 µM; actives 88% (n = 2,300); AID 434939; in the data active = activation above about 11%;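 also: human hepatoma DPX-2 cells expressing full-length human PXR; 0% = DMSO and 100% = reference agonist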
rCAG binder conf: r(CAG) RNA repeat binding, confirmation | AID 652065 | shares compounds with rCAG binder-1 | actives 70% (n = 4,300) | inhibition, % at 3 µM | TO-PRO-1 dye displacement fluorescence;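 active = inhibition above a per-plate cutoff, the mean inhibition of sample wells plus 3 SD, cut at about 35% in these data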;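 also: loss of TO-PRO-1 fluorescence as compound displaces dye from 1x1 AA loop RNA; 0% = DMSO only wells and 100% = 100 µM mitoxantrone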
DNA CAG counter: DNA CAG dye complex inhibition counter-screen; shares compounds with rCAG binder-1; d(CAG) DNA oligo TO-PRO-1 dye displacement, fluorescence; inhibition, % at 3 µM; actives 94% (n = 4,300);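 active = inhibition above its plate's cutoff, the mean test-well inhibition plus 3 SD, cut at about 4.8% in these data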;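 also: 0% = DNA dye mix with DMSO and 100% = 100 µM mitoxantrone; hits displace the dye from DNA and so lower well fluorescence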
dCAG dye DR: disrupts DNA CAG TO-PRO-1 complex in dose response; shares compounds with rCAG binder-1; DNA CAG/GTC duplex TO-PRO-1 dye displacement fluorescence; IC50, µM; actives 20% (n = 250); in the data active = IC50 below about 10 µM
dCAG DNA bind: counter-screen for rCAG binders: DNA CAG TO-PRO-1 complex inhibitors, late stage; shares compounds with rCAG binder-1; d(CAG) DNA duplex TO-PRO-1 dye displacement, fluorescence; IC50, µM; actives 80% (n = 30)
rCAG binder-2: molecules binding r(CAG) RNA repeats, late stage dose response. shares compounds with rCAG binder-1. r(CAG) RNA TO-PRO-1 dye displacement, fluorescence. IC50, µM. actives 100% (n = 30). AID 720651
* marks the source's active call; other numbers are inactive results; i = inactive; . = not tested or not shown. Most compounds without a hit are left out; they make up all but 7% or so of the library. Unless noted, no rule for the calls is given here.

SMILES | AHR activator | NR3A LBD binder | ADAM17 inh | rCAG binder-1 | ADAM10 inh | KLK7 zymogen act | others
C/C(=N\NC(=O)c1ccccc1O)c1c(O)n(C2CCCCC2)c(=O)[nH]c1=O | 4.0 | 12.9* | -19.7 | 82.8* | -33.0 | 0.4 | rCAG binder conf=76.9*;DNA CAG counter=34.5*;dCAG dye DR=3.09*;dCAG DNA bind=2.03*;rCAG binder-2=0.817*
COc1cccc(NC2=NCCS2)c1 | . | . | -5.2 | 0.4 | -4.0 | 0.6
Oc1c(Cl)cccc1Cc1cc(Cl)cc(Cl)c1O | . | 12.3* | 0.0 | 58.9* | 6.8 | 0.5 | rCAG binder conf=61.8*;DNA CAG counter=16.2*;dCAG dye DR=>29.9
CN1C[C@H](O)[C@H]2C[C@@H]1c1ccccc1O2 | . | . | -3.5 | 0.3 | -15.4 | 0.4
CCOC(=O)c1c(C)n(CCOC)c2ccc(O)cc12 | 91.7* | 0.2 | 1.7 | 2.0 | -0.2 | -0.3 | AHR act confirm=79.7*;PXR counter=19.0*
O=[N+]([O-])c1ccc(O)c([N+](=O)[O-])c1 | 0.0 | 18.2* | 5.8 | 1.8 | 4.6 | -0.1
Cc1ccc2nc3c(cc2c1)CC1(C(=O)N(C)C(=O)N(C)C1=O)C1CCCCN31 (stereo not given) | 85.2* | 2.2 | -27.3 | -3.6 | -107.0 | 2.1 | AHR act confirm=78.3*;PXR counter=71.8*
O=c1[nH]c(=S)n(C2CC2)c(O)c1C=NCc1ccc(F)cc1 | 1.0 | -0.1 | -0.5 | -1.2 | -7.0 | -0.1
O=c1[nH]c(=S)n(CCC2=CCCCC2)c(O)c1C=NCc1cccnc1 | -1.4 | . | -1.6 | 0.2 | -3.1 | -0.3
O=C(N/N=C/c1c(O)n(C2CC2)c(=S)[nH]c1=O)c1ccccc1O | 13.2 | 1.3 | -3.6 | 37.8* | -12.2 | -1.0 | rCAG binder conf=21.0;DNA CAG counter=6.0*
O=C(NCCN1CCC2(CC1)C(=O)NCN2c1ccccc1)c1ccccc1F | . | . | -0.3 | 2.2 | 0.6 | -0.2
Cc1ccc(-n2c(=S)[nH]c3ccccc3c2=O)cc1F | . | . | -6.1 | 36.2* | -17.3 | 0.8 | rCAG binder conf=34.2;DNA CAG counter=8.9*
Cc1ccc(OC(=O)N(C)C[C@H]2OCc3cnnn3CCCC(=O)N([C@@H](C)CO)C[C@@H]2C)cc1 | . | . | -5.3 | -0.6 | -3.2 | 0.3
CC(N)Cc1c[nH]c2ccc(OCc3cccs3)cc12 (stereo not given) | 80.3* | -0.8 | -1.6 | 10.2 | 3.3 | -1.3 | AHR act confirm=50.5*;PXR counter=11.1*
O=P(OCCCl)(OCCCl)OCCCl | . | . | -4.7 | 0.6 | -28.1 | 0.2
CCOc1cc(C2C(C#N)=C(N)Oc3c2c(=O)oc2ccccc32)ccc1OC(=O)c1cccs1 (stereo not given) | 6.2 | 20.1* | -1.6 | 46.5* | -1.5 | 0.8 | rCAG binder conf=30.4;DNA CAG counter=15.1*
Cc1cc(N2CCCC2)ccc1C=C(C#N)C#N | 3.0 | 5.2 | -6.1 | -2.8 | -2.4 | -0.1
O=c1c2ccccc2[nH]c(=S)n1-c1cccc(C(F)(F)F)c1 | . | . | 0.5 | 6.3 | 3.1 | -0.9
CC(C)CCP(=O)(O)O | . | . | -1.1 | 2.1 | -1.9 | -0.2
Cc1ccccc1-n1c(O)c(/C=N/NC(=O)c2ccccc2O)c(=O)[nH]c1=S | 11.8 | -1.2 | -7.9 | 56.2* | -18.6 | -0.1 | rCAG binder conf=35.0*;DNA CAG counter=9.0*
CC(N)Cc1c[nH]c2ccc(O)cc12 (stereo not given) | . | -0.8 | -3.4 | 2.3 | 2.9 | 0.8
O=C(N/N=C/c1c(O)n(CCC2=CCCCC2)c(=S)[nH]c1=O)c1ccccc1 | 9.2 | 23.6* | -6.3 | 69.6* | -14.1 | -1.7 | rCAG binder conf=73.5*;DNA CAG counter=32.3*;dCAG dye DR=i;dCAG DNA bind=2.21*;rCAG binder-2=0.987*
O=C(N/N=C/c1c(O)n(CCC2=CCCCC2)c(=O)[nH]c1=O)c1ccccc1 | 3.7 | -1.1 | -26.8 | 46.4* | -89.5 | -6.9 | rCAG binder conf=40.3*;DNA CAG counter=10.9*
Cc1c(CCN)ccc2c1[nH]c1ccccc12 | 92.1* | -9.7 | -4.7 | 1.5 | -6.1 | 0.6 | AHR act confirm=29.2;PXR counter=13.3*
COC(=O)C1=C(c2ccc(OC(F)(F)F)cc2)C[C@@H]2CC[C@H]1N2C(=O)NCc1ccco1 | . | . | -4.3 | 0.4 | -3.2 | -0.2
SMILES | AHR activator | NR3A LBD binder | ADAM17 inh | rCAG binder-1 | ADAM10 inh | KLK7 zymogen act | others
CN1C2CCC1C(C(=O)Oc1ccccc1)C(c1ccc(Cl)cc1)C2 (stereo not given) | . | . | 0.7 | 0.0 | -8.2 | 0.4
Nc1ccccc1N=Cc1c(O)n(CCC2=CCCCC2)c(=O)[nH]c1=O | 10.3 | -12.5 | -17.9 | 3.5 | -55.2 | -1.4
Cc1ccc2cc(C=C(C#N)C#N)c(Cl)nc2c1 | 87.9* | -3.5 | -69.4 | -3.2 | -200.1 | 12.4 | AHR act confirm=30.8;PXR counter=20.8*
CNC(=O)Oc1cccc(-c2cn3cc(Cl)ccc3n2)c1 | 95.7* | -0.7 | -15.4 | -1.4 | -70.9 | 1.1 | AHR act confirm=32.8;PXR counter=12.5*
NCCc1c(Cc2ccccc2)[nH]c2ccccc12 | 7.7 | 2.0 | -5.2 | 8.3 | -6.0 | -0.8
Oc1c(Cl)cc(Cl)cc1CN1CCN(Cc2ccccc2)CC1 | 5.1 | 2.8 | -0.1 | -5.8 | 6.1 | -0.6
CC[C@]12CCN(CC3(O)CC3)C(Cc3ccc(O)cc31)C2(C)C | . | . | -3.1 | 3.2 | -5.8 | 0.1
COC(=O)C1=C(C(=O)OC)SC2(S1)C(C(=O)OC)=C(C(=O)OC)Sc1c2ssc1=O | . | 25.4* | -1.1 | 10.9 | -14.3 | 2.7
N#CCCC#N | . | . | -2.7 | 0.9 | -4.3 | -0.6
O=C(N/N=C/c1c(O)n(-c2ccccc2)c(=S)[nH]c1=O)c1ccccc1 | 9.3 | -5.6 | -1.6 | 6.1 | -3.2 | -1.2
COCCOC(=O)c1c(N)n(Cc2ccco2)c2nc3ccccc3nc12 | 82.0* | -1.6 | i | -0.2 | i | 8.5 | AHR act confirm=35.7;PXR counter=91.5*
CN1CC[C@@H]2CN[C@H](c3ccccc3)C[C@@H]21 | . | . | -25.6 | 3.8 | -81.2 | 0.1
COc1ccc(OC(=O)N(C)C[C@H]2OCc3cnnn3CCCC(=O)N([C@@H](C)CO)C[C@@H]2C)cc1 | . | . | 6.5 | -0.1 | 5.9 | -0.4
c1ccc(-c2nc3ccccc3nc2-c2ccc(CN3CCC(n4nnc5ccccc54)CC3)cc2)cc1 | . | . | -22.0 | 8.5 | -91.6 | -10.3

Screening results from PubChem BioAssay.
